Results taken from PubChem BioAssay.
Where a SMILES comes first, the peptide text is derived from it. [ ]: non-standard residue; d: D form. ξ: configuration not given here. ξV = CC(C)C(N)C(=O)O

What was measured:
[1] = tested on: Botulinum neurotoxin type F light chain protease (Clostridium botulinum); test: Botulinum neurotoxin type F light chain protease inhibition, multiplex microsphere flow cytometry, validation set (AID 588459); details: multiplex microsphere protease substrate cleavage assay, at 10 µM, active compounds read high
[2] = target: Botulinum neurotoxin type A (Clostridium botulinum) (UniProt P0DPI0); test: BoNT/A light chain protease inhibitors, biochemical, multiplex microsphere flow cytometry, validation set (AID 588460); details: at 10 µM, active compounds read high
[3] = target: Lethal factor (Bacillus anthracis) (UniProt P15917); test: Lethal factor protease inhibitors, Bacillus anthracis, multiplex microsphere cleavage assay, validation set (AID 588461); details: flow cytometry, at 10 µM, active compounds read high

Measured: inhibition

CCOC(=O)c1ccccc1NC(=O)c1ccc(F)cc1
inactive: [1] -1.8% | [2] -1% | [3] -0.1%

CCOC(=O)c1ccc(N2C(=O)C(CC(N)=O)N(CCc3ccc(OC)c(OC)c3)C2=S)cc1 (stereo not drawn)
inactive: [1] 2% | [2] 1.1% | [3] -0.3%

CCCCCCCCCC(=O)OCC(O)CO (stereo not drawn)
inactive: [1] -3.5% | [2] -2% | [3] -4.5%

COc1cc2c(cc1OC)C(Cc1ccc(O)cc1)N(C)CC2 (stereo not drawn)
inactive: [1] 2.2% | [2] 0% | [3] -0.9%

Cc1cc(C(=O)NC(CC(C)C)C(=O)O)cc(C)c1[N+](=O)[O-] (stereo not drawn)
inactive: [1] -4.1% | [2] -0.3% | [3] -5.7%

COc1ccc(S(N)(=O)=O)cc1C(N)=O
inactive: [1] 1.6% | [2] 0.4% | [3] -0.3%

O=C1CCCN1CCCn1cnc2c([nH]c3ccc(F)cc32)c1=O
inactive: [1] 0% | [2] -0.3% | [3] 2.3%

CCCC(=O)Nc1ccccc1NC(C)=O
inactive: [1] 1.4% | [2] 0.3% | [3] -2.9%

Cc1ccc(S(=O)(=O)n2ccnc2)cc1C
inactive: [1] 1.4% | [2] -0.3% | [3] -1.7%

CN(C)c1ccc(CNCCC(Cc2ccccc2)c2ccco2)cc1 (stereo not drawn)
inactive: [1] -4.5% | [2] -0.8% | [3] -8.8%

CN(C)CCOCCOc1ccc(Cl)cc1Br
inactive: [1] 6.4% | [2] 1% | [3] -5.5%

O=C(CS(=O)(=O)c1ccccc1)c1ccc2c(c1)OCCO2
inactive: [1] 3.2% | [2] 0.7% | [3] 2.2%

CC(C[N+](C)(C)C)OC(N)=O (stereo not drawn)
inactive: [1] -0.5% | [2] -0.4% | [3] 6.6%

COc1ccc(/C=C\c2cc(OC)c(OC)cc2CC[N+](C)(C)C)cc1OC
inactive: [1] 2% | [2] -1.4% | [3] 3.5%

COc1ccc(C(CC(=O)N2CCOCC2)C(C)C)cc1 (stereo not drawn)
inactive: [1] -4.7% | [2] -1.9% | [3] -8.6%

O=C1CCCCCN1Cc1ccccc1
inactive: [1] -3.6% | [2] -1.9% | [3] -2.7%

COCCCN1C(=O)C(=O)/C(=C(/O)c2ccc3c(c2)CC(C)O3)C1c1cccnc1 (stereo not drawn)
inactive: [1] -3% | [2] -2.1% | [3] 3.5%

CCC(NC(C)C)C(O)c1ccc(O)c(O)c1 (stereo not drawn)
inactive: [1] -5.4% | [2] -0.9% | [3] -4%

CC(=O)NC(C(=O)NCC(N)=O)C(C)C (stereo not drawn) (Ac-[ξV]-Gly-NH2)
inactive: [1] -3% | [2] 0.1% | [3] 0.5%

COc1ccc(CCN2CCC(Nc3nc4ccccc4n3Cc3ccc(F)cc3)CC2)cc1
inactive: [1] -1.8% | [2] 0.4% | [3] 1.2%

COc1cc2cc(C(=O)O)n(C)c2c(OC)c1OC
inactive: [1] 1.3% | [2] -0.4% | [3] 1.2%

CN(C)CCN(Cc1ccc(Cl)cc1)c1ccccn1
inactive: [1] -0.9% | [2] 0.1% | [3] -1.2%

O=C1N=c2ccccc2=C1c1[nH]c(=S)[nH]c1O
inactive: [1] 3.3% | [2] -0.7% | [3] 7%

O=C(CN1C(=O)/C(=C/c2cccc(Br)c2)SC1=S)Nc1cccnc1
inactive: [1] 1.8% | [2] -0.3% | [3] 4.2%

COc1cc(Cl)cc2c1Sc1ccccc1/C2=C/CCN(C)C
inactive: [1] -4.5% | [2] -1.1% | [3] -16.6%

CCO/C([O-])=N/c1c[n+](N2CCOCC2)no1
inactive: [1] 0.3% | [2] 0.5% | [3] -5.4%
